The conditions of test [1]: Ebola virus entry assay, green fluorescence channel.
The conditions of test [2]: Ebola virus entry assay, blue channel fluorescence.
For test [3] the following is noted: Ebola virus entry assay, ratio channel.
For test [4] the following is noted: Ebola virus entry assay, green channel fluorescence.
For test [5] the following is noted: Ebola virus entry assay, reporter ratio channel; Channel type: primary.

Values without a mark were called inactive. For some of these results: Measured potencies and affinities stand elsewhere. Active and inactive are the calls of the source. No rule for the calls is given here.
For efficacy in this document: 0% is about no effect.

Turning to `CCCC(=O)O[C@]1(C(=O)CCl)[C@@H](C)C[C@H]2[C@@H]3CCC4=CC(=O)C=C[C@]4(C)[C@@]3(F)C(=O)C[C@@]21C`, the efficacy in test [1] was 17%. Further, the AC50 (as a rule, the concentration at which the activity in the assay is half-maximal) is 35.5 µM (active) in test [2], 20 µM (active) in test [3] and 20 µM (active) in test [5]. The compound was classed as inactive in test [4].
Take `CC1(c2ccccc2)OC(C(=O)O)=CC1=O` (stereo not given): in test [1], the efficacy was -18.5%. Besides, the call in test [2], in test [3], in test [4] and in test [5] was inactive.
In the case of `CCOC(=O)Nc1ccc(NCc2ccc(F)cc2)nc1N`, the efficacy in test [1] was 25.7%. The call in test [2], in test [3], in test [4] and in test [5] was inactive.
With `Cc1ccc(CCn2c3c(c4cc(Cl)ccc42)CN(C)CC3)cn1`, in test [1], the efficacy is 26.4%. Moreover, the results for the AC50 in test [2], in test [3] and in test [5] were 14.1 µM (active), 17.8 µM (active) and 17.8 µM (active), respectively. Also, in test [4], the outcome was inactive.
On to `CCN1CCN(c2cc(-c3ccc(F)cc3)c3c(n2)CCCCCC3)CC1`, for which the efficacy in test [1] was 32.1%. The half-maximal activity concentration (AC50) in test [2] was 1.41 µM (active); in test [3], 1.78 µM (active); in test [5], 1.78 µM (active). The result in test [4] was inactive.
Consider `C#C[C@]1(O)CC[C@H]2[C@@H]3CCc4cc(O)ccc4[C@H]3CC[C@@]21C`, for which, in test [1], the efficacy was -19.9%. Also, the AC50 in test [2], in test [3] and in test [5] was 11.2 µM (active) each time. Also, the result in test [4] was inactive.
Regarding `CC(C)NCC(O)COc1ccc(COCCOC(C)C)cc1` (stereo not given), the efficacy in test [1] is 22.5%. In addition, the AC50 in test [2] is 15.8 µM (active); in test [3] it was 12.6 µM (active); in test [5] it was 12.6 µM (active). For the same compound, in test [4], the call was inactive.
As for `COc1ccc2nc(NC(=O)Nc3ccccc3)sc2c1`, in test [1], the efficacy was -33.8%. In addition, the concentration at half-maximal activity (AC50) in test [2] is 22.4 µM (active); in test [3] it was 15.8 µM (active); in test [5] it was 15.8 µM (active). In addition, the call in test [4] was inactive.
For the compound `Clc1ccccc1C(c1ccccc1)(c1ccccc1)n1ccnc1`, the efficacy in test [1] is 24.5%. Besides, the AC50 in test [2] and in test [5] was 39.8 µM (active) throughout. For the same compound, the result in test [3] and in test [4] was inactive.
On to `CC(C)(Cc1c[nH]c2ccccc12)NCC(O)COc1ccccc1C#N` (stereo not given), for which the efficacy in test [1] was 48.7%. For the same compound, the AC50 in test [2] is 35.5 µM (active); in test [3], 25.1 µM (active); in test [5], 25.1 µM (active). In addition, in test [4], the compound was called inactive.
As to `CCOC(=O)C1=C[C@]2(CC)CCCN3CCc4c(n1c1ccccc41)[C@@H]32`, in test [1], the efficacy was -42.6%. Moreover, the AC50 in test [2] was 12.6 µM (active); in test [3], 17.8 µM (active); in test [5], 17.8 µM (active). Also, in test [4], the call was inactive.
As to `CC[C@H](NC(C)C)[C@H](O)c1ccc(O)c2[nH]c(=O)ccc12`, the efficacy in test [1] was -13.2%. Further, the compound was called inactive in test [2], in test [3], in test [4] and in test [5].
As to `CC1=C(C(=O)O)N2C(=O)[C@@H](NC(=O)[C@H](N)C3=CCC=CC3)[C@H]2SC1`, the efficacy in test [1] is -21.8%. The call in test [2], in test [3], in test [4] and in test [5] was inactive.
Take `O=c1[nH]sc2cc(Cl)ccc12`: the efficacy in test [1] is -42.1%. Further, the AC50 in test [2] and in test [5] was 39.8 µM (active) each time. Besides, the outcome in test [3] and in test [4] was inactive.
As to `Clc1ccc(Nc2nnc(Cc3ccncc3)c3ccccc23)cc1`, the efficacy in test [1] was -25.3%. For the same compound, the AC50 in test [2] is 15.8 µM (active); in test [5], 31.6 µM (active). In addition, the result in test [3] and in test [4] was inactive.
For the compound `CC(C)(C)C(=O)C(Oc1ccc(Cl)cc1)n1ccnc1` (stereo not given), in test [1], the efficacy was 12.3%. Also, the AC50 in test [2] and in test [5] was 39.8 µM (active) each time. For the same compound, the outcome in test [3] and in test [4] was inactive.
As for `Nc1ccc(N=Nc2ccccc2)c(N)n1`, in test [1], the efficacy was -23.7%. The AC50 in test [2] and in test [5] was 39.8 µM (active) throughout. Also, the outcome in test [3] and in test [4] was inactive.
For `Cc1cccc(N(C)C(=S)Oc2ccc3ccccc3c2)c1`, in test [1], the efficacy was 22.5%. For the same compound, the AC50 in test [2], in test [3] and in test [5] was 25.1 µM (active) in each case. Further, the result in test [4] was inactive.
For the compound `CC[C@H]1CN2CCc3cc(OC)c(OC)cc3[C@@H]2C[C@@H]1C[C@H]1NCCc2cc(OC)c(OC)cc21`, the efficacy in test [1] was 58.8%. Also, the half-maximal activity concentration (AC50) in test [2], in test [3] and in test [5] was 17.8 µM (active) throughout. Moreover, the compound was called inactive in test [4].
As to `COCCc1ccc(OCC2CO2)cc1` (stereo not given), in test [1], the efficacy was 25.5%. In addition, the result in test [2], in test [3], in test [4] and in test [5] was inactive.
With `CC(C)OC(=O)c1cc2c(OCC(O)CNC(C)(C)C)cccc2[nH]1` (stereo not given), the efficacy in test [1] is -19.4%. Besides, the AC50 in test [2] is 28.2 µM (active); in test [3], 31.6 µM (active); in test [5] it was 31.6 µM (active). Besides, the compound was classed as inactive in test [4].
As to `CCC1(c2cnc[nH]2)Cc2ccccc2C1`, the efficacy in test [1] was -11.3%. In addition, the results for the AC50 in test [2] and in test [5] were 25.1 µM (active) and 31.6 µM (active), respectively. Moreover, the outcome in test [3] and in test [4] was inactive.
Consider `CC1(C)O[C@@H]2C[C@H]3[C@@H]4CCC5=CC(=O)CC[C@]5(C)[C@@]4(F)[C@@H](O)C[C@]3(C)[C@]2(C(=O)CCl)O1`, for which the efficacy in test [1] is 53.9%. Also, the AC50 is 12.6 µM (active) in test [2], 10 µM (active) in test [3] and 10 µM (active) in test [5]. Further, the compound was classed as inactive in test [4].
Consider `C[C@]12CC[C@@H]3c4ccc(O)cc4CC[C@H]3[C@@H]1C[C@@H](O)[C@@H]2O`, for which the efficacy in test [1] is -24.2%. Further, the AC50 was 20 µM (active) in test [2] and 35.5 µM (active) in test [5]. Moreover, the result in test [3] and in test [4] was inactive.
Take `N=C(N)c1ccc2cc(OC(=O)c3ccc(N=C(N)N)cc3)ccc2c1`: the efficacy in test [1] is 15%. Further, the outcome in test [2], in test [3], in test [4] and in test [5] was inactive.
As for `CCc1cc2cc(OC)c(OC)cc2c(Cc2ccccc2)n1`, in test [1], the efficacy is 32.1%. Also, the AC50 was 25.1 µM (active) in test [2] and 31.6 µM (active) in test [5]. Further, the outcome in test [3] and in test [4] was inactive.
